In PubChem BioAssay (NCATS) one finds Potency data, which are given here for twelve compounds.

Structures are written as SMILES. Results filed as inconclusive are left out. A call without a number means that no potency is given here. Active and inactive are the calls of the source. Calls follow the shape of the dose curve; as a rule, active = well fitted inhibition curve with a large enough effect; inconclusive = small, poorly fitted or top-dose-only effect; inactive = no such curve, though single readings can be large or run the other way.

The target in the assay is Cytochrome P450 3A7 (Homo sapiens) (UniProt P24462). In words: Cytochrome P450 family 3 subfamily A member 7 (CYP3A7) small molecule antagonists: luciferase biochemical qHTS assay (AID 1963596). Also: nearly all actives have a fitted effect of over 40% in size. The gist of the method: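 Biochemical CYP3A7 activity measured with P450-Glo system: luciferin formed from proluciferin substrate in NADPH-driven reaction (1 h, room temperature) after 10 min compound preincubation. Signal in relative luminescence units.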
Cytochrome P450 3A7 (Homo sapiens), sequence (P24462 whole entry, looked up): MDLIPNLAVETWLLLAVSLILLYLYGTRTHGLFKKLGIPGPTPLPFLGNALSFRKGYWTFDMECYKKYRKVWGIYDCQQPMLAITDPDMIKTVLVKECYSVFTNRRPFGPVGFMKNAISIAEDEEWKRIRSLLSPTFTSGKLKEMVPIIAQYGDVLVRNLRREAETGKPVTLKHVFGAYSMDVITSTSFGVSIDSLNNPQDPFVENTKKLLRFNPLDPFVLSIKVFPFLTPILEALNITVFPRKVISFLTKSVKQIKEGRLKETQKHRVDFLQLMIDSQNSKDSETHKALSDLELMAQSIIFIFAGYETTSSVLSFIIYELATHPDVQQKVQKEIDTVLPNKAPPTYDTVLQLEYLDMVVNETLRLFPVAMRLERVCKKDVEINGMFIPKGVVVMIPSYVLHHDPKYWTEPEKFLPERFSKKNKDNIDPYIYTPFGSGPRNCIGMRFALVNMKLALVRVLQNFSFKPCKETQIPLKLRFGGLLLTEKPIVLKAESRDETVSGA

Consider `CCCCCC/C=C\CCCCCCCc1cccc(O)c1C(=O)O`, for which the Potency result was “inactive”. For `COc1ccc(NC(=O)CSc2nc(-c3cccs3)cc(C(F)(F)F)n2)cc1OC`, the Potency entry was “inactive”. For the compound `Cc1c(C(=O)Nc2ccc(N3CC(C)OC(C)C3)nc2)cccc1-c1ccc(OC(F)(F)F)cc1` (configuration not stated), the Potency entry was “inactive”.

In the case of `NC(=O)C(CCC(F)(F)F)N(Cc1ccc(-c2ncon2)cc1F)S(=O)(=O)c1ccc(Cl)cc1` (configuration not stated), the Potency entry is “inactive”. The entry for `Cc1cccc(C)c1NC(=O)C(C)N` (configuration not stated) is “inactive”. The entry for `NC(Cc1ccc(O)c(O)c1)C(=O)O` (configuration not stated) is “inactive”; for `S=C=Nc1ccc(N=C=S)cc1` it is “inactive”. Turning to `CC(C)[C@H](N)C(=O)O`, the Potency result was “inactive”. With `COc1ccc(OC)c(-c2ccc(NC(=O)c3ccncc3F)cc2)c1` the entry was “inactive”; with `On1ncc(C2CCNCC2)c1-c1cccc(-c2ccccc2)c1`, “inactive”. With `CC(C)C[C@H](NC(=O)CNC(=O)[C@H](Cc1ccc(O)cc1)NC(=O)[C@H](CO)NC(=O)[C@H](Cc1c[nH]c2ccccc12)NC(=O)[C@H](Cc1cnc[nH]1)NC(=O)[C@@H]1CCC(=O)N1)C(=O)N[C@@H](CCCN=C(N)N)C(=O)N1CCC[C@H]1C(=O)NCC(N)=O` (stereo in doubt) the entry was “inactive”; with `CN[C@H](CC(C)C)C(=O)N[C@H]1C(=O)N[C@@H](CC(N)=O)C(=O)N[C@H]2C(=O)N[C@H]3C(=O)N[C@H](C(=O)N[C@H](C(=O)O)c4cc(O)cc(O)c4-c4cc3ccc4O)[C@H](O)c3ccc(c(Cl)c3)Oc3cc2cc(c3O[C@@H]2OC(CO)[C@@H](O)[C@H](O)[C@@H]2O[C@H]2C[C@](C)(N)[C@H](O)[C@H](C)O2)Oc2ccc(cc2Cl)[C@H]1O` (some centres not stated), “inactive”.
